We go through ten molecules from PubChem BioAssay (NCATS).

Assay [1] in a line: qHTS for differential inhibitors of proliferation of Plasmodium falciparum line Dd2 (AID 1882). Also: nearly all actives have a fitted effect of over 65% in size. Also: potency is read from the fitted curve at half-maximal effect. The following applies: Potency: Plasmodium falciparum Dd2 proliferation inhibition. The method, boiled down:
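SYBR Green I DNA fluorescence read-out, ex 485/em 535 nm. Signals were normalized to 0.29 uM artemisinin and DMSO wells, then corrected using vehicle-only plates flanking each stack. Parasite growth ran 72 h in erythrocytes before lysis.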

Assay [2] can be described thus: qHTS for differential inhibitors of proliferation of Plasmodium falciparum line W2 (AID 1883).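 Also: parasites grown with compound for 72 h before lysis and staining.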 Also: potency is read from the fitted curve at half-maximal effect. The note with it: Potency: Plasmodium falciparum W2 proliferation inhibition. A general note: Quantitative high-throughput screening tests each substance at several concentrations.
Assay [3] can be described thus: qHTS for differential inhibitors of proliferation of Plasmodium falciparum line HB3 (AID 1886).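 Also: parasites grown with compound for 72 h before SYBR Green readout.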 Also: potency is read from the fitted curve at half-maximal effect. The note with it: Potency: Plasmodium falciparum HB3 proliferation inhibition.
A short description of assay [4]: qHTS Assay for Modulators of Human Peripheral Myelin Protein 22 (PMP22) Expression/Activity (AID 1967; active = well fitted curve in the direction sought with a large enough effect in the signal ratio; the % refers to the signal ratio). The method, boiled down:
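MSC80 mouse Schwann cells stably carrying Pmp22 promoter–green click beetle luciferase plus EF-alpha–red luciferase control were dosed for 24h at 37 °C. Dual-colour luminescence was filter-overlap corrected; %Activity came from green/red ratio versus untreated cells.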

The target of assay [5] is Ferritin light chain (Equus caballus) (UniProt P02791). Kind of assay: qHTS Validation Assay for Identification of Novel General Anesthetics (AID 2323). Also: series mostly up to about 77 µM. The method, boiled down:
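Competitive displacement of profluorescent 1-aminoanthracene (1-AMA, 50% saturated solution in PBS) from 10 uM horse-spleen apoferritin. Compounds incubated 10 min at room temperature; fluorescence read at 380 nm excitation/535 nm emission, normalized to free 1-AMA and complex, fitted with four-parameter Hill equation.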

In assay [6] the target is ATP-dependent DNA helicase Q1 (Homo sapiens) (UniProt P46063). Description: qHTS Validation Assay for Inhibitors of RecQ-Like Dna Helicase 1 (RECQ1) (AID 2353). Also: potency is read from the fitted curve at half-maximal effect. Summed up: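 50 nM RECQ1T1 preincubated 15 min with compound in Tris pH 8.0 buffer with MgCl2, DTT, Tween-20 and 2.5 ug/ml poly(dI-dC); started with 200 nM TAMRA/BHQ-2 forked duplex and 2 mM ATP. Unwinding read as fluorescence (525/598 nm), two reads 2 h apart.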

Assay [7] in a line: Cytometric Cell-Based qHTS for Inhibitors of the mTORC1 Signaling Pathway in MEF (Tsc2-/-, p53-/-) Cells (AID 2660).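 Also: percent of cells above a phospho-rpS6 to PI ratio cutoff in each well; series mostly up to about 38 µM.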 The method, boiled down:
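Percent of cells positive for normalized phospho-S6 staining is reported, with the cutoff set from rapamycin (7.5 nM) versus DMSO wells. Tsc2-/-, p53-/- MEFs received compound for 24 hrs.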

A short description of assay [8]: High Content Imaging Cell-Based qHTS for Inhibitors of the mTORC1 Signaling Pathway in MEF (Tsc2-/-, p53-/-) Cells (AID 2666).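 Also: percent of cells scored positive for phospho-rpS6 Ser235/236 immunostaining by imaging.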 Summed up: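 Read-out: % positive cells per well, with thresholds from highest- and lowest-signal wells, based on phospho-rpS6 (Ser235/236) intensity normalized to Hoechst nuclear stain. Cells: Tsc2-/-, p53-/- MEFs carrying empty vector; compound 24 hrs, 37 degree Celsius.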

Assay [9] can be described thus: High Content Imaging Cell-Based qHTS for Inhibitors of the mTORC1 Signaling Pathway in MEF Cells (AID 2667). Also: potency is read from the fitted curve at half-maximal effect. The method, boiled down:
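MEF (Tsc2-/-, p53-/-, WT Tsc2 re-expressed); cpd 24 h, 37 °C; PFA fix; Alexa-488 anti-p-rpS6 Ser235/236, PI, Hoechst; IN Cell imaging; Hoechst/Alexa-488 intensity ratio; % active cells, thresholds set from rapamycin and DMSO wells.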

Assay [10] can be described thus: Cytometry Cell-Based qHTS for Inhibitors of the mTORC1 Signaling Pathway in MEF cells (AID 2668). Also: potency is read from the fitted curve at half-maximal effect. Summed up: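 WT MEFs (Tsc2-/-, p53-/- stably re-expressing WT Tsc2) in DMEM + 10% FBS received compounds 24 hrs after plating, for 24 hrs at 37 degree Celsius. Fixed cells stained with Alexa-488 anti-phospho-rpS6 Ser235/236 and propidium iodide; laser-scanning cytometry read-out.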

Assay [11] in a line: Validation screen for small molecules that induce DNA re-replication in MCF 10A normal breast cells (AID 463097). Also: nearly all actives have a fitted effect of over 60% in size. Also: potency is read from the fitted curve at half-maximal effect. The method, boiled down: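 Readout: Hoechst nuclear fluorescence intensity, 405 ex / 500-530 em, by scanning plate imager; re-replication scored as increase in nuclei with elevated DNA content. Cells exposed to compound 48 hr, 37 C, 5% CO2 beforehand.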
For assay [12], the target named is Ubiquitin carboxyl-terminal hydrolase 2 (Homo sapiens) (UniProt O75604). Kind of assay: qHTS Validation Assay for Inhibitors of Ubiquitin-specific Protease USP2a Using CHOP2 as the Reporter (AID 463106). Summed up:
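USP2 core (10nM final) was preincubated with compound for 30min at RT in 20mM Tris-HCl pH 8.0, 2mM CaCl2, 2mM beta-mercaptoethanol, 0.05% CHAPS. Ub-CHOP2 and reporter substrate (25nM each) were added, and fluorescence (Ex 485/Em 531nm) was read after 60min.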

Assay [13] concerns the target DNA polymerase III PolC-type (Bacillus subtilis (strain 168)) (UniProt P13267). Description: qHTS Validation Assay for the Inhibitors of DNA Replication in Gram-Positive Bacteria (AID 485295). Also: potency is read from the fitted curve at half-maximal effect. The method, boiled down:
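Reconstituted B. subtilis holoenzyme (Pol III, beta clamp, SSB, primase) was preincubated with compound at room temperature, then given single-stranded circular M13Gori plus dNTPs and NTPs. EDTA-containing PicoGreen stopped the reaction, and dsDNA product was read by fluorescence.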

Assay [14] deals with Tumor susceptibility gene 101 protein (Homo sapiens) (UniProt Q99816). Kind of assay: qHTS Validation Assay for Iinhibitors of HIV-1 Budding by Blocking the Interaction of PTAP/TSG101 (AID 485342; calls by dose curve). The method, boiled down:
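Tsg101 binding domain (10 uM final) in pH 7.5 HEPES/NaCl/Tween 20/EDTA/TCEP buffer was mixed with pin-transferred compounds, then FITC-labeled PTAP peptide (50 nM final) was added; after 20 min at r.t., fluorescence polarization was read.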

Assay [15] in a line: qHTS Validation Assay to Find Inhibitors of Chronic Active B-Cell Receptor Signaling (AID 485345; active = well fitted curve in the direction sought with a large enough effect in the main read-out, with a control signal flat, not every such curve was filed as active). The method, boiled down:
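TMD8 ABC-DLBCL cells with dox-inducible green luciferase–IκBα fusion and red native luciferase; compounds 46 uM–3 nM, 4 h at 37C with doxycycline in 0.5% FBS IMDM. Green/red ratio normalized to basal and 10 uM MG-132.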

The target of assay [16] is Beta-2 adrenergic receptor (Homo sapiens) (UniProt P07550). Kind of assay: qHTS validation assay of beta-arrestin-biased ligands of beta2-adrenergic receptor (AID 485366). The method, boiled down: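 Luminescence from a tTA-responsive luciferase, induced when recombinant beta-arrestin is recruited to recombinant beta2-AR, served as the agonism signal. Cells were exposed to compound for 18 hr at 37 degrees C; titrations spanned up to 46 microM.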

Assay [17] addresses RecQ-like DNA helicase BLM (Homo sapiens) (UniProt P54132). Kind of assay: qHTS Validation Assay for Inhibitors of Bloom's syndrome helicase (BLM) (AID 2364). Summed up:
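BLM 50 nM in 25 mM Tris-HCl pH 8.0, 5 mM NaCl, 2 mM MgCl2, 1 mM DTT, 0.01% Tween-20, 2.5 ug/ml poly(dI-dC); 15 min cpd preinc, RT. Start: 200 nM forked DNA + 2 mM ATP (final). TAMRA read, 2 reads 2 h apart.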

SMILES strings stand for the structures. Inconclusive results are not listed. Activity calls are given as the source filed them. Unless noted, calls follow the shape of the dose curve; as a rule, active = well fitted curve in the direction sought with a large enough effect; inconclusive = small, poorly fitted or top-dose-only effect, or another doubt; inactive = no such curve, though single readings can be large; an effect the other way counts as inactive or inconclusive.

Chain of Ubiquitin carboxyl-terminal hydrolase 2 (Homo sapiens) (O75604 whole entry, looked up): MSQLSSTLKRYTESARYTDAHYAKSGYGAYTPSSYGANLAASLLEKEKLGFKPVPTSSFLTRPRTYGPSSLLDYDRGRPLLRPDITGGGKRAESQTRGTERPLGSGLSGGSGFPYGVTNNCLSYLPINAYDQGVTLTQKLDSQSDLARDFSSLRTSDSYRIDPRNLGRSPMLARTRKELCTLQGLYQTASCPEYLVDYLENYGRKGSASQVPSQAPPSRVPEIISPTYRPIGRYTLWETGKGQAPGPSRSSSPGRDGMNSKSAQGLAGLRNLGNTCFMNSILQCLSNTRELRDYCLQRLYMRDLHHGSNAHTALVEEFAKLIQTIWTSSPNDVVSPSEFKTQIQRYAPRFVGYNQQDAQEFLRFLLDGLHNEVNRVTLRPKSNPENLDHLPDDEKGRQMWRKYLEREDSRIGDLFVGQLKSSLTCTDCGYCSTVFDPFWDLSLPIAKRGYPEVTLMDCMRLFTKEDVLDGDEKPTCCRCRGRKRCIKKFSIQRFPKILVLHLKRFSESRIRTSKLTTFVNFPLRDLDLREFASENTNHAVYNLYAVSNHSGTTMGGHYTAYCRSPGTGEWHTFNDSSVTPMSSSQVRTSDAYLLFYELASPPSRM
Chain of Beta-2 adrenergic receptor (Homo sapiens) (P07550 whole entry, looked up): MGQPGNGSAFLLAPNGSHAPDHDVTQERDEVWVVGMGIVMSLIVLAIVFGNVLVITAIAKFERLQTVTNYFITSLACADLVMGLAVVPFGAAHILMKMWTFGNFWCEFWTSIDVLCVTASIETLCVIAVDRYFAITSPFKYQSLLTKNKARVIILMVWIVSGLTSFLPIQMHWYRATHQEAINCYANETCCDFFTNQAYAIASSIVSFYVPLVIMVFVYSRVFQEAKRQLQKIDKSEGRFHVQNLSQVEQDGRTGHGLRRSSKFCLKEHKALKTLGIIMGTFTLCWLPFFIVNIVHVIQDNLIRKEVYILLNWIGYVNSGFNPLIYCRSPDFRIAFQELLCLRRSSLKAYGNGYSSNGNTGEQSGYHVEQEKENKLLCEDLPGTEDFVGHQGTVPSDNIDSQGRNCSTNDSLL
Chain of DNA polymerase III PolC-type (Bacillus subtilis (strain 168)) (P13267 whole entry, looked up): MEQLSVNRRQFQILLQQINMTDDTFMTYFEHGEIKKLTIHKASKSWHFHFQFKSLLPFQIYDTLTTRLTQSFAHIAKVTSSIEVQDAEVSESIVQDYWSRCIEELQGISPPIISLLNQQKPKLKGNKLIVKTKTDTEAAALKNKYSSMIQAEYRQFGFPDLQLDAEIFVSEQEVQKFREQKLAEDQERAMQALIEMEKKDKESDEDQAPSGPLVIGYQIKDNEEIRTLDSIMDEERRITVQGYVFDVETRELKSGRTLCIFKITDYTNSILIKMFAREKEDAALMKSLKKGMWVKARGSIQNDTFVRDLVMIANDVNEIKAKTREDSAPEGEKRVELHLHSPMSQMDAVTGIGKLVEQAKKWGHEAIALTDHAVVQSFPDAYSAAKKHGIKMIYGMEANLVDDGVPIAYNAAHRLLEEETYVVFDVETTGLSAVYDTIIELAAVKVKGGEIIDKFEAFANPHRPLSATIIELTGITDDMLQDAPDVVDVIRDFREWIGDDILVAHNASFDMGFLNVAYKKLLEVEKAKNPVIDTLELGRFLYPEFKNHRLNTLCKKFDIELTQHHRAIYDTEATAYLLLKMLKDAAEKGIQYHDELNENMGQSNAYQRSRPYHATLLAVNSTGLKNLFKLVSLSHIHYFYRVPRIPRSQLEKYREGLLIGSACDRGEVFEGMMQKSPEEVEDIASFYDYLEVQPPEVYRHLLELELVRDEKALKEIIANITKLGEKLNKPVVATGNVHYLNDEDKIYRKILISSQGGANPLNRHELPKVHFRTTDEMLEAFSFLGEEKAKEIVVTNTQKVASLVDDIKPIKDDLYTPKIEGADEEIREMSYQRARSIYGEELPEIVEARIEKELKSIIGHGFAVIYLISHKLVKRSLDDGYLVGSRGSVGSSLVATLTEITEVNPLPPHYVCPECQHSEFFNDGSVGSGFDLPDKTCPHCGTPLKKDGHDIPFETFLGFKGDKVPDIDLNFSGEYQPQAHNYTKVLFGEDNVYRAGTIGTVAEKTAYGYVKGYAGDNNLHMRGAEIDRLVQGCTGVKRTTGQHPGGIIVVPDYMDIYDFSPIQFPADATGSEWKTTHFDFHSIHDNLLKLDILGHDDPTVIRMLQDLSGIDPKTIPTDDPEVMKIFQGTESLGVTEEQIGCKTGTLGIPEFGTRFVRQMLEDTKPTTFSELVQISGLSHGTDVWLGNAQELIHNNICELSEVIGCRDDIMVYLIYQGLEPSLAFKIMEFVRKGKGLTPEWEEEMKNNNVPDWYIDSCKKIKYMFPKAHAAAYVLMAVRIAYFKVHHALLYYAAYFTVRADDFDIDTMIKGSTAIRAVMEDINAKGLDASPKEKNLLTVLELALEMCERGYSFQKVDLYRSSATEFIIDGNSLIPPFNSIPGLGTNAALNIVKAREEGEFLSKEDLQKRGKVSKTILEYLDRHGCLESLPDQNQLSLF
Chain of Ferritin light chain (Equus caballus) (P02791 2-175 limits assumed): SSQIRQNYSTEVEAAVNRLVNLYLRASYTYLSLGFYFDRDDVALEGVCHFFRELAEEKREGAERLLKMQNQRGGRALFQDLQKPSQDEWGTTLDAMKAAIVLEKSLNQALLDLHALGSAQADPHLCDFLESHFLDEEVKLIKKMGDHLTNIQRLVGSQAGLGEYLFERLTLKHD
Chain of Tumor susceptibility gene 101 protein (Homo sapiens) (Q99816 whole entry, looked up, the tested form may be a part): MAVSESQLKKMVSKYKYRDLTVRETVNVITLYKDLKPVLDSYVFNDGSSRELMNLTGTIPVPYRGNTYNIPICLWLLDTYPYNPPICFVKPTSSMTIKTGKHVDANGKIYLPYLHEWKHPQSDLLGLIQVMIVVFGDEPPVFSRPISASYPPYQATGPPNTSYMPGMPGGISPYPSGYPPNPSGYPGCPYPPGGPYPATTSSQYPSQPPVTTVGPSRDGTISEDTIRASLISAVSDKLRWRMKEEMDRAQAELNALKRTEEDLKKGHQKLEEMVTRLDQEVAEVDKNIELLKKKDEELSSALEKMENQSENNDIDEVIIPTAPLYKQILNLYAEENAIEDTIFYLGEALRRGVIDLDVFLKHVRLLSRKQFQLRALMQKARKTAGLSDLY
Chain of ATP-dependent DNA helicase Q1 (Homo sapiens) (P46063 whole entry, looked up): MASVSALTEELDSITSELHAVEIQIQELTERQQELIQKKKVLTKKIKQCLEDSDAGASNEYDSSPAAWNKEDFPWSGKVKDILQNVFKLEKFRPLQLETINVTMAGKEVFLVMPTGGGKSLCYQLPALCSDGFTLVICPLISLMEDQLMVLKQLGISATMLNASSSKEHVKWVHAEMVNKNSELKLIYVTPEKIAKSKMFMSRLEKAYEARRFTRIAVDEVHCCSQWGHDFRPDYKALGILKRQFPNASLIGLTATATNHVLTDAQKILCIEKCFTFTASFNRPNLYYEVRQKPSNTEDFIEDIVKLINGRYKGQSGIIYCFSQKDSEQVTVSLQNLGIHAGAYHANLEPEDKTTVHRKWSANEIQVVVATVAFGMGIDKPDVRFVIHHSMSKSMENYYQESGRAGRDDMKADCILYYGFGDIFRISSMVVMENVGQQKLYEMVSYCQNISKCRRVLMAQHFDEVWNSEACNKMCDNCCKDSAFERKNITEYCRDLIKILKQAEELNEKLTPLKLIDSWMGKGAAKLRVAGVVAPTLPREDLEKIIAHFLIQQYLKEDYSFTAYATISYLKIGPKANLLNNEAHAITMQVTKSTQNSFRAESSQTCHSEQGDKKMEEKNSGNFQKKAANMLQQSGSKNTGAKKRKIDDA

Consider `NCC(O)(CS(=O)(=O)O)c1ccc(Cl)cc1` (stereo not given), for which the Potency entry in [1], in assay [2], in [3], in assay [5], in assay [6] and in assay [8] was “inactive” each time. In addition, the Potency result in assay [9], in assay [10], in assay [11], in assay [12] and in [13] was “inactive” throughout. Besides, the result in [4], in [7], in assay [14], in [15] and in assay [16] was inactive.
For `C#CCn1c(=O)c2c(ncn2C)n(C)c1=O`, the Potency result in assay [1], in [2], in assay [3], in [5], in assay [9] and in assay [10] was “inactive” throughout. Besides, the Potency result in [11], in assay [12] and in assay [13] was “inactive” each time. Besides, the result in [4], in assay [7] and in assay [16] was inactive.
On to `CC(C)C[C@H](NC(=O)C1OC1C(=O)O)C(=O)NCCCCN=C(N)N` (stereo not given in full), for which the figures for the Potency in assay [1], in assay [2] and in [3] were 6.31 µM (active), 2.51 µM (active) and 2.51 µM (active), respectively. The Potency result in assay [5], in assay [6], in assay [8], in assay [9], in assay [10] and in [11] was “inactive” in each case. Besides, the Potency entry in [13] was “inactive”. The result in assay [7], in [14], in [15] and in assay [16] was inactive.
As to `CC(N)=O`, the Potency result in [1], in assay [2], in [3], in assay [5], in assay [6] and in assay [8] was “inactive” in each case. The Potency result in assay [9], in assay [10], in assay [11], in [12] and in [13] was “inactive” in each case. The call in [7], in assay [14] and in [16] was inactive.
Turning to `C=CCN1CCc2cc(O)c(O)cc2C(c2ccccc2)C1` (stereo not given), the Potency is 12.6 µM (active) in assay [1], 7.94 µM (active) in assay [2] and 11.2 µM (active) in assay [3]. The Potency result in assay [5], in [6], in [8], in assay [9], in assay [11] and in [12] was “inactive” throughout. Moreover, the Potency entry in assay [13] was “inactive”. The outcome in assay [7], in assay [14], in assay [15] and in [16] was inactive.
As for `N#CC(=C(\N)Sc1ccccc1N)/C(C#N)=C(/N)Sc1ccccc1N`, the Potency was 7.08 µM (active) in assay [1], 2.82 µM (active) in [2], 4.47 µM (active) in [3] and 7.94 µM (active) in assay [11]. Further, the result in assay [4], in [7], in [14] and in assay [16] was inactive. The Potency result in assay [6], in assay [8], in assay [12] and in assay [13] was “inactive” each time.
In the case of `COc1ccc(NC(=O)c2ccc(-c3ccc(-c4noc(C)n4)cc3C)cc2)cc1N1CCN(C)CC1`, the Potency in assay [1] was 5.62 µM (active); in assay [2], 3.98 µM (active); in assay [3], 2.82 µM (active); in assay [9] it was 5.85 µM (active); in [10], 5.85 µM (active); in [11], 12.6 µM (active). The Potency entry in assay [5], in [6], in [17], in assay [12] and in [13] was “inactive” throughout. Further, the result in assay [14] and in [16] was inactive.
Turning to `CCCCS(=N)(=O)CC[C@H](N)C(=O)O` (stereo not given in full), the Potency result in assay [1], in assay [3], in assay [5], in [6], in [8] and in assay [9] was “inactive” in each case. For the same molecule, the Potency result in assay [10], in [11], in assay [12] and in [13] was “inactive” throughout. Moreover, the Potency in assay [2] was 8.91 µM (active). The call in assay [7], in assay [14] and in assay [16] was inactive.
Consider `NC(=Nc1ccccc1)NC(=O)c1nc(Cl)c(N)nc1N`, for which the Potency entry in assay [1], in assay [5], in [6], in [17], in assay [8] and in [9] was “inactive” each time. Also, the Potency entry in [10], in assay [12] and in assay [13] was “inactive” each time. In addition, the results for the Potency in [2], in assay [3] and in [11] were 7.08 µM (active), 7.94 µM (active) and 14.1 µM (active), respectively. The outcome in [7] and in [14] was inactive.
For `Nc1ccc(-c2nc3ccc(-c4nc5ccc(N)cc5[nH]4)cc3[nH]2)cc1`, the Potency in assay [1] was 1 µM (active); in assay [2], 0.251 µM (active); in assay [3], 0.794 µM (active); in [6], 8.91 µM (active); in assay [13] it was 21.2 µM (active). Moreover, the Potency entry in assay [5], in [8], in assay [9] and in [10] was “inactive” throughout. Further, the molecule was called inactive in assay [7], in [14] and in assay [16].
